Compounds with a hit are over-represented: about 7.2% of the library has one in this group of screens.
A1 inh: inhibitors of the anti-apoptotic protein A1, read as caspase activation; caspase activation, % (concentration not given with the values); actives 0.066% (n = 330,000); MEF A1-2A-BIM cells, Caspase-Glo 3/7 luminescence, 3 h; percent of clofoctol response, vehicle zero;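 active means over half of replicate activation scores above 10%, or exactly half above 10 with the replicate mean above 10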
AHR act: human AHR activation; P35869; AHR-responsive luciferase reporter cells, luminescence; activation, % at 5 µM; actives 2.5% (n = 320,000); AID 2796; in the data active means activation above about 47%
ALR inh: human ALR oxidase inhibition via reduced H2O2; AID 485317; actives 3.8% (n = 290,000); inhibition, % (test concentration not listed); purified ALR, DTT oxidation, H2O2 HRP-luminol luminescence;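 active means mean replicate inhibition above about 79%, with every replicate also reaching it, limit read from the data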
Target sequence (P55789 whole entry, looked up): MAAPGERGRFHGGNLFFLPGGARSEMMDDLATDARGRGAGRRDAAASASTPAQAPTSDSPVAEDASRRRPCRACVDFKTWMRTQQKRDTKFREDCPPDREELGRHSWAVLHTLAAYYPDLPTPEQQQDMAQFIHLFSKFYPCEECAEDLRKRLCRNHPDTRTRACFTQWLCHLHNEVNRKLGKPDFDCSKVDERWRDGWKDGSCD
SUMO Mot1 rescue: inhibitors of SUMOylation pathway: yeast Mot1-301 growth rescue. S. cerevisiae Mot1-301 growth rescue, ATP luminescence, 38.5C; percent above DMSO median, 100 means doubled. growth rescue, % at 18.8 µM. actives 1% (n = 320,000);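 active means every valid replicate shows activation above 250% relative to neutral control wells; inactive means the rest, any valid replicate at or below 250%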
Efflux pump mplx: inhibitors of Candida antifungal efflux pumps expressed in yeast. inhibition, % at 10 µM. AID 485275. actives 0.44% (n = 330,000). S. cerevisiae Candida pump triplex, Nile Red efflux;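 active means plate passing quality check with inhibition over a set limit, or well fluorescence over plate mean plus 4 SD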;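 further: Nile Red retained in pooled yeast measured as flow cytometry median fluorescence; higher means more Nile Red kept so more efflux inhibition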
VLA-4 inh: inhibition in a human VLA-4 binding assay. P13612. VLA-4 expressing cells, ligand binding flow cytometry. inhibition, % (about 7 µM as worked out from the volumes in the protocol). actives 0.2% (n = 330,000); in the data active means inhibition above about 50%
Hits are given with their value; . = inactive; / = not tested or not shown.

SMILES	A1 inh	AHR act	ALR inh	SUMO Mot1 rescue	Efflux pump mplx	VLA-4 inh
CC1Oc2ccccc2OC1(O)c1ccc2ccccc2n1 (stereo not drawn)	.	51	.	.	.	.
CCOc1ccc(OCCn2c(=S)[nH]c3c(N)ncnc32)cc1	.	.	91	.	.	.
CCOC(=O)c1ccc(NC(=O)CSCC(=O)OCC(=O)c2ccccc2)cc1	.	.	100	.	.	.
Cc1noc(C)c1C(=O)OC(C)C(=O)Nc1ccc(S(=O)(=O)NC(C)C)cc1 (stereo not drawn)	.	.	.	.	.	.
COc1ccc(C2NC(=O)c3ccccc3N2)cc1OC (stereo not drawn)	.	48	.	.	.	.
Cc1ccc(C(=O)CSc2nnnn2C(C)C)c(C)c1	.	.	.	.	.	.
CC12CCC(=O)N1C(C(=O)Nc1ccc(Cl)c(S(=O)(=O)N3CCCCC3)c1)CS2 (stereo not drawn)	.	.	/	.	.	.
O=C(COC(=O)CCC1CCCC1)Nc1ccccc1Br	.	.	/	.	.	.
COc1ccc(-c2cc(=O)c3cc(F)ccc3[nH]2)cc1	.	.	.	.	.	.
O=C(COC(=O)C1(c2ccc(F)cc2)CCCC1)N1CCc2ccccc21	.	.	.	.	.	.
O=C(CSc1nnc(-c2ccncc2)o1)Nc1ccc(F)c(F)c1	21.4	.	.	.	.	.
S=C1NC(c2ccccc2)N2C(=S)NC(c3ccccc3)N12 (stereo not drawn)	.	.	98	.	.	.
CC1CCC(NC(=O)Nc2cccs2)CC1 (stereo not drawn)	.	.	98	.	.	.
Cc1occc1C(=O)NCCCCc1ccccc1	.	.	98	.	.	.
COc1cccc(-c2c(NC(=O)c3ccco3)oc3ccccc3c2=O)c1	.	.	.	519	.	.
Cn1ncc(Br)c1C(=O)OCC(=O)Nc1nc(-c2ccccc2)cs1	.	.	/	.	.	.
CC(C)c1nc2oc3ccccc3c(=O)c2c(=O)n1-c1ccccc1	.	103.3	.	.	.	.
O=C(CN1CCCCC1)Nc1ccc(N2CCCCCC2)cc1	.	.	99.2	.	.	.
COc1cccc(C(=O)/C=C2\NCCc3cc(OC)c(OC)cc32)c1	.	52.6	.	.	.	.
N#Cc1ccccc1OCC(=O)Nc1c(C(=O)C2CC2)oc2ccccc12	.	.	90	.	.	.
Cc1cccc(N=Nc2ccc(O)c3ncccc23)c1	.	70	/	.	.	.
C/C(=N\NC(=O)c1ccccc1[N+](=O)[O-])c1ccc(Br)s1	.	.	.	.	.	.
COc1cccc(CNC(=O)C2CCN(S(=O)(=O)c3cccs3)CC2)c1	.	.	.	.	.	.
CC1CC1c1ccc(/C=C(\C#N)C(=O)Nc2cc(Cl)ccc2Cl)o1 (stereo not drawn)	.	60	.	.	.	.
CCCn1c(NC(=O)c2ccccc2Br)nc2ccccc21	.	47	.	.	.	.
SMILES	A1 inh	AHR act	ALR inh	SUMO Mot1 rescue	Efflux pump mplx	VLA-4 inh
COc1ccccc1CNC(=O)[C@H](C)NC(=O)C1CCN(C(=O)[C@@H](N)C(C)C)CC1	.	.	.	.	.	.
COc1ccccc1/C=C1\SC(=S)N(CCC(=O)NCCc2ccc(O)cc2)C1=O	.	.	.	.	.	.
O=C(NCCN1CCN(c2ccccc2)CC1)C1(S(=O)(=O)c2ccc(Cl)cc2)CC1	.	.	99	.	.	.
O=C(Nc1cccc(O)c1)c1ccc(Br)c(S(=O)(=O)N2CCCCC2)c1	.	.	.	.	.	.
Cc1nn(CC(=O)NC(C)CCc2ccccc2)c(=O)c2nn(-c3ccccc3)c(C)c12 (stereo not drawn)	.	.	.	.	.	.
Cn1cccc1CC(=O)NNC(=O)Nc1ccccc1F	.	.	/	.	.	.
COc1ccc(Cl)cc1C(=O)Nc1cccc2ncccc12	.	66	.	.	.	.
CN(C)/C(=N\S(=O)(=O)c1ccc(F)cc1)c1ccccc1	.	.	.	.	.	.
COc1ccccc1S(=O)(=O)Cc1ccc(C(=O)NCCN2CCCCCC2)o1	.	47	.	.	.	.
CC1CCN(CC(=O)N2c3ccccc3CCc3ccccc32)CC1	.	.	84	.	.	.
Cc1ccc(CSc2n[nH]c(N)n2)cc1	.	.	.	.	.	.
O=C(Nc1ccc2c(c1)CCC2)Nc1ccccc1F	.	.	.	.	.	.

Bioassay records as filed in PubChem BioAssay.
